From PubChem BioAssay (NCATS)
Records with an inconclusive call do not appear. Active and inactive are the calls of the source. Calls follow the shape of the dose curve; as a rule, active = well fitted inhibition curve with a large enough effect; inconclusive = small, poorly fitted or top-dose-only effect; inactive = flat fitted curve, though single readings scatter.

system: NIH3T3; assay: Cytotoxic Profiling of Annotated Libraries Using Quantitative High-Throughput Screening (AID 1296008); settings: Five cell lines viability, CellTiter-Glo ATP luminescence, 48-72 h; max response: hits give low values; also: nearly all actives have a fitted effect of over 60% in size
Procedure, shortened: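 Cytotoxicity was measured as CellTiter-Glo ATP luminescence, read after 10 min at room temperature. Compound treatment of the cells lasted 48 or 72 hr at 37 degrees Celsius in a qHTS format.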
% is scaled to controls: 0 for no effect and ±100 for the full control effect; potency is read from the fitted curve at half-maximal effect.

Row | Compound | max response | Potency
1 | CC1CCC23COC(=O)C2=CC(O)CC3C1(C)CCC1=CC(O)OC1=O (centres undefined) | 0.229% (inactive) | –
2 | CC1=C(C)C(=O)OC(C(C)C2CCC3C4C5OC5C5(O)CC(OC6OC(CO)C(OC7OC(C)C(O)C(O)C7O)C(O)C6O)CC(O)C5(C)C4CCC23C)C1 (centres undefined) | 3.69% (inactive) | –
3 | C[C@@H]1O[C@@H](O[C@H]2[C@H](OC(=O)[C@]34CCC(C)(C)C[C@H]3C3=CCC5[C@@]6(C)C[C@H](O)[C@H](O[C@@H]7O[C@H](CO)[C@@H](O[C@H]8OC[C@](O)(CO)[C@H]8O)[C@H](O)[C@H]7O)[C@@](C)(CO)C6[C@H](O)C[C@@]5(C)[C@]3(C)C[C@H]4O)OC[C@H](O)[C@@H]2O)[C@H](O)[C@H](O)[C@H]1O[C@@H]1OC[C@@H](O)[C@H](O[C@@H]2OC[C@](O)(CO)[C@H]2O)[C@H]1O (some centres undefined) | -0.781% (inactive) | –
4 | O=[N+]([O-])c1cn2c(n1)OCC(OCc1ccc(OC(F)(F)F)cc1)C2 (centres undefined) | 0.653% (inactive) | –
5 | COCCOc1ccc(N2CCN(CCn3ncc4c3nc(N)n3nc(-c5ccco5)nc43)CC2)cc1 | 0.99% (inactive) | –
6 | C/C(=C\CCC(C)CCO)C(=O)O[C@@H]1[C@@H](O)[C@H](OC2OC=C(C(=O)O)C3CCC(C)(O)C23)O[C@H](CO)[C@H]1O (some centres undefined) | -17.6% (inactive) | –
7 | Cc1cc(C(N)=O)ccc1-n1c(CCC(=O)O)ccc1-c1ccc(-n2ccnc2)cc1 | -2.74% (inactive) | –
8 | CC(C)[C@H]1CC[C@@]2(O)COC(=O)[C@H]2[C@@H]1/C=C(\CO)C(=O)O | -2.01% (inactive) | –
9 | C=C1[C@H](OC(C)=O)[C@H]2[C@@H](OC(C)=O)[C@](C)(OC(C)=O)C[C@]2(OC(C)=O)C(=O)[C@H](C)/C=C/C(C)(C)C(=O)[C@H](OC(=O)C(C)CC)[C@H]1OC(C)=O (some centres undefined) | -13.5% (inactive) | –
10 | C[C@H](N)C(=O)N[C@@H](Cc1ccc(O)cc1)C(=O)N1CCC[C@H]1C(=O)NCC(=O)N[C@@H](CCCCN)C(=O)N[C@@H](Cc1ccccc1)C(N)=O | 3.32% (inactive) | –
11 | CCCNc1ccc2ncc(-c3ccc4[nH]ncc4c3)n2n1 | – | 3.26 µM (active)
12 | Cc1cccc(C)c1-n1c(=O)c2cnc(Nc3ccc(N4CCN(C)CC4)cc3)nc2n2c3ccccc3nc12 | – | 1.3 µM (active)
13 | O=C1OCC(c2ccccc2)=C1Cc1ccccc1 | -8.21% (inactive) | –
14 | C=C(CO)C12OC1C1(C)C(=CC2=O)C(O)C(O)CC1C (centres undefined) | -6.8% (inactive) | –
15 | C=C1CCC2C(C)(C(=O)O)CCCC2(C)C1CCC(C)CC(=O)O (centres undefined) | -9.77% (inactive) | –
16 | C[C@@H]1C(=O)O[C@H]2C[C@]34[C@H]5C[C@@H](C(C)(C)C)[C@]36[C@@H](OC(=O)[C@H]6O)O[C@]4(C(=O)O5)[C@]21O | 3.92% (inactive) | –
17 | C#CCN(Cc1cc2c(=O)[nH]c(C)nc2cc1Br)c1ccc(C(=O)NCc2cccnc2)cc1 | – | 0.0092 µM (active)
18 | CC(C)[C@@H]1C(=O)N(S(C)(=O)=O)[C@@H]2CCN(C(=O)/C=C/CN3CCCCC3)[C@H]21 | 1.85% (inactive) | –
19 | CC(C)(F)C[C@@H](N[C@@H](c1ccc(-c2ccc(S(C)(=O)=O)cc2)cc1)C(F)(F)F)C(=O)NC1(C#N)CC1 | -4.72% (inactive) | –
20 | C=C[C@H]1C(O[C@@H]2O[C@H](CO)[C@@H](O)[C@H](O)[C@H]2O)OC=C2C(=O)N3CCc4c([nH]c5ccccc45)[C@H]3C[C@H]21 (some centres undefined) | 2.76% (inactive) | –

Row | Compound | max response | Potency
21 | COc1cc2ncnc(Nc3ccc(O)cc3)c2cc1OC | 2.24% (inactive) | –
22 | CC(=O)O[C@H]1CC(C)(C)CC2[C@@]13[C@H](O)C[C@]1(C)[C@@]2(CCC2[C@@]4(C)CC[C@H](O[C@@H]5OC[C@H](O[C@@H]6O[C@H](CO)[C@@H](O)[C@H](O)[C@H]6O[C@@H]6OC[C@@H](O)[C@H](O)[C@H]6O)[C@H](O)[C@H]5O[C@@H]5O[C@H](CO)[C@@H](O)[C@H](O)[C@H]5O)C(C)(C)C4CC[C@]21C)O[C@@H]3O (some centres undefined) | – | 2.76 µM (active)
23 | CC(C)C(N)C(=O)OCCOCn1cnc2c(=O)[nH]c(N)nc21 (centres undefined) | 1.39% (inactive) | –
24 | C[C@@H]1O[C@@H](O[C@@H]2[C@@H](O[C@@H]3O[C@@H](C)[C@H](O[C@@H]4OC[C@H](O)[C@H](O[C@@H]5OC[C@@H](O)[C@H](O)[C@H]5O)[C@H]4O)[C@@H](O[C@@H]4OC[C@](O)(CO)[C@H]4O)[C@H]3O)[C@H](OC(=O)[C@]34CCC(C)(C)C[C@H]3C3=CCC5[C@@]6(C)C[C@H](O)[C@H](O[C@@H]7O[C@H](CO[C@@H]8OC[C@H](O)[C@H](O)[C@H]8O)[C@@H](O)[C@H](O)[C@H]7O)C(C)(C)C6CC[C@@]5(C)[C@]3(C)C[C@H]4O)OC[C@H]2O)[C@H](O)[C@H](O)[C@H]1O (some centres undefined) | 0.953% (inactive) | –
25 | c1cn2cc(-c3ccc4cn[nH]c4c3)nc(Nc3ccc(N4CCOCC4)cc3)c2n1 | -11.5% (inactive) | –
26 | CC(C)(O)/C=C/C1=CC(=O)[C@@](C)(O)C[C@H]1O | -2.07% (inactive) | –
27 | COC(=O)C[C@H]1C(C)(C)[C@H](OC(=O)C(C)C)[C@@]2(O)C(=O)[C@]1(C)C1CC[C@]3(C)C(CC(=O)O[C@H]3c3ccoc3)[C@]13O[C@@H]32 (some centres undefined) | 3.21% (inactive) | –
28 | C(#Cc1nc2ncccc2nc1OCCN1CCCC1)c1ccccc1 | – | 5.17 µM (active)
29 | CC(=O)O[C@H]1C[C@@]2(C)[C@@H](CC[C@H]3[C@@]4(C)C=CC(=O)[C@@H](C)[C@@H]4[C@H](O)C(=O)[C@@]32C)/C1=C(/CCC=C(C)C)C(=O)O | -3.01% (inactive) | –
30 | CC(=O)N[C@H]1[C@H](O[C@H]2CC[C@@]3(C)C(CC[C@]4(C)C3CC=C3[C@@H]5CC(C)(C)CC[C@]5(C(=O)OC5OCC(O)C(O)C5O)CC[C@]34C)C2(C)C)O[C@H](COC2OC(C)C(O)C(OC3OC(C)C(O)C(O)C3O)C2O)[C@@H](O)[C@@H]1O (some centres undefined) | 3.74% (inactive) | –
31 | C=C1CCCC2(C)CC3(OC)OC(=O)C(C)=C3CC12 (centres undefined) | -10.6% (inactive) | –
32 | CC1(C)CC[C@]2(C(=O)O[C@@H]3O[C@H](CO[C@@H]4O[C@H](CO)[C@@H](O)[C@H](O)[C@H]4O[C@@H]4O[C@H](CO)[C@@H](O)[C@H](O)[C@H]4O)[C@@H](O)[C@H](O[C@@H]4O[C@H](CO)[C@@H](O)[C@H](O)[C@H]4O)[C@H]3O)CC[C@]3(C)C(=CCC4[C@@]5(C)CC[C@@H](O)[C@@](C)(C(=O)O[C@@H]6O[C@H](CO)[C@@H](O)[C@H](O)[C@H]6O)C5CC[C@]43C)[C@@H]2C1 (some centres undefined) | 1.8% (inactive) | –
33 | CC(C)(C)c1ccc(S(=O)(=O)NCc2ccc(C(=O)Nc3cccnc3)cc2)cc1 | – | 3.66 µM (active)
34 | COc1cc(C2c3cc4c(c(O)c3CC(CO)C2C(=O)O)OCO4)cc(OC)c1O (centres undefined) | – | 2.82 µM (active)
35 | CO[C@@H](C)Cn1c(=O)n(C)c2cnc3ccc(-c4cncc(C(C)(C)O)c4)cc3c21 | – | 0.326 µM (active)
36 | C=C[C@H]1[C@H](O[C@@H]2O[C@H](CO)[C@@H](O)[C@H](O)[C@H]2O)OC=C(C(=O)OC)[C@H]1C[C@@H]1c2cc(O)c(O)cc2CCN1C(C)=O | -10.7% (inactive) | –
37 | Cc1nc2sc(C(=O)NCc3ccncc3)c(N)c2c(C)c1Cl | -29.7% (inactive) | –
38 | COc1cc(O)cc(C)c1C(=O)OC1C(CO)OC(OC2C(O)C(O)C(O)C(O)C2O)C(O)C1O (centres undefined) | -8.82% (inactive) | –
39 | C[C@@H]1CC[C@@]2(OC1)O[C@H]1C[C@H]3[C@@H]4CC=C5C[C@@H](O)CC[C@]5(C)[C@H]4CC[C@]3(C)[C@H]1[C@@H]2C | -1.68% (inactive) | –
